20 molecules from PubChem BioAssay (NCI) can be followed below.

Experiment [1] can be described thus: NCI Yeast Anticancer Drug Screen. Data for the rad50 strain (AID 155).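 Also: 0% = growth of vehicle-only cultures of the same strain.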 Particulars: S. cerevisiae rad50 strain growth inhibition; at 50.0 µM; active compounds read high. The essentials: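 Cells are treated with compound, grown, and their growth is then scored against vehicle-only cultures of the same repair-deficient yeast strain.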
The nature of experiment [2]: NCI Yeast Anticancer Drug Screen. Data for the mec2-1 strain (AID 157). Particulars: S. cerevisiae mec2-1 strain, at 50.0 µM, active compounds read high. The essentials: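 Using mec2-1 yeast: add compound, measure growth, express inhibition versus vehicle-treated cultures.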
Experiment [3] can be described thus: NCI Yeast Anticancer Drug Screen. Data for the sgs1 mgt1 strain (AID 161).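 Also: 0% = growth of cultures given vehicle only.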 The conditions noted are these: S. cerevisiae sgs1 mgt1 strain, at 50.0 µM, active compounds read high. An outline of the steps:
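Yeast cells carrying a defined DNA-repair defect were exposed to test compounds. Growth inhibition was measured relative to vehicle-treated controls.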

Experiment [4] can be described thus: NCI Yeast Anticancer Drug Screen. Data for the cln2 rad14 strain (AID 165).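 Also: 0% = growth equal to vehicle treated cultures.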 Particulars: S. cerevisiae cln2 rad14 strain, at 50.0 µM, active compounds read high. The essentials:
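Yeast strain cln2 rad14, bearing defects in cell cycle control and DNA repair, serves as the test system; values reflect growth inhibition compared with vehicle.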

Experiment [5] can be described thus: NCI Yeast Anticancer Drug Screen. Data for the bub3 strain (AID 167). Particulars: S. cerevisiae bub3 mutant strain, at 50.0 µM, active compounds read high. An outline of the steps: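 Part of a panel of yeast mutants defective in DNA damage repair or cell cycle regulation. Each strain is grown with compound, and inhibition is calculated relative to solvent-treated cultures.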

The nature of experiment [6]: NCI Yeast Anticancer Drug Screen. Data for the mlh1 rad18 strain (AID 175). Particulars: S. cerevisiae mlh1 rad18 strain growth inhibition; at 50.0 µM; active compounds read high. An outline of the steps:
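Steps: expose repair-defective yeast to compound; measure growth; express inhibition against vehicle-treated controls.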

This is part of a sample that, as a whole, favours compounds with a hit. Of some 79,000 tested, about 15% had one in any assay. Values without a mark were called inactive. Activity calls are given as the source filed them. Rule as the data show it: active = growth inhibition above about 70%; inactive = the rest.

For `CN(C)c1ccc(/C=C2\N=C(c3ccc([N+](=O)[O-])cc3)OC2=O)cc1`, the growth inhibition was 1.35% in experiment [1]; -6.75% in experiment [2]; 17.1% in experiment [3]; 6.95% in experiment [4]; 14.9% in experiment [5]; 7.55% in experiment [6].
Regarding `COc1ccc(C(=O)C(C)(c2nc3n(c2O)C(=N)N=N3)c2nc3n(c2O)C(=N)N=N3)cc1` (stereo not given), the growth inhibition in experiment [1] was -8.8%; in experiment [2], 4.45%; in experiment [3], 0.75%; in experiment [4] it was -8.85%; in experiment [5] it was 5.8%; in experiment [6], -7.95%.
As to `O=C1NC(=O)C(c2ccc(Cl)c(Cl)c2)N1` (stereo not given), the growth inhibition was 11.2% in experiment [1]; -10% in experiment [2]; -13.2% in experiment [3]; -13.7% in experiment [4]; -12.9% in experiment [5]; -3.55% in experiment [6].
As to `CN1C(=O)N(C)C(N2CCCC2)c2c1nc1ccccn1c2=O` (stereo not given), the growth inhibition was -11.7% in experiment [1]; -30.8% in experiment [2]; -41.8% in experiment [3]; 5.15% in experiment [4]; -5% in experiment [5]; -29.4% in experiment [6].
As to `Cc1ccccc1N1CC2CC3C=CC2(C1)O3` (stereo not given), the growth inhibition in experiment [1] is 8.5%; in experiment [2], 15.9%; in experiment [3], 16.8%; in experiment [4] it was -10.1%; in experiment [5], 1.35%; in experiment [6], 1.7%.
`O=C(/C=C/c1ccccc1)/C=N/N1C(=S)N(c2ccccc2)C(=Nc2ccccc2)C1=Nc1ccccc1`: the growth inhibition in experiment [1] was -7.4%; in experiment [2], -15.8%; in experiment [3], -12.9%; in experiment [4], -20.2%; in experiment [5], -20.1%; in experiment [6] it was -21.6%.
As for `COC(=O)/C(C#N)=C1\NC(=O)c2ccccc21`, the growth inhibition was 30.1% in experiment [1]; 16.1% in experiment [2]; 11.6% in experiment [3]; 30.8% in experiment [4]; 11.5% in experiment [5]; 26% in experiment [6].
With `O=c1cc(-c2ccccc2F)[nH]c2ccc(N3CCCC3)cc12`, the growth inhibition in experiment [1] is 13.6%; in experiment [2], 6.2%; in experiment [3] it was 25.5%; in experiment [4], 0.65%; in experiment [5], 22.3%; in experiment [6], 23.6%.
As to `COC(=O)COc1cc2c(cc1C(C)c1ccc(O)cc1)OCO2` (stereo not given), the growth inhibition was 98.8% (active) in experiment [1]; 98.5% (active) in experiment [2]; 99% (active) in experiment [3]; 99.1% (active) in experiment [4]; 99.2% (active) in experiment [5]; 98.7% (active) in experiment [6].
As to `CCCCS(=O)(=O)CCC(N)P(=O)(O)O` (stereo not given), the growth inhibition was -26.9% in experiment [1]; -77.8% in experiment [2]; -43.2% in experiment [3]; -33.8% in experiment [4]; -6.15% in experiment [5]; -36.9% in experiment [6].
Take `BrC1=CCC23CC=C(Br)[C@H]4CC2(COC3)C[C@@H]1O4` (stereo not given in full): the growth inhibition in experiment [1] is 25.2%; in experiment [2], -0.55%; in experiment [3] it was 0.6%; in experiment [4], -0.05%; in experiment [5] it was -19.4%; in experiment [6], -9.75%.
Consider `C(=C/c1nnc2ncccn12)/c1ccccc1`, for which the growth inhibition in experiment [1] is -13.8%; in experiment [2] it was -4.85%; in experiment [3], -1.5%; in experiment [4], -15.7%; in experiment [5] it was 0.05%; in experiment [6], -5.4%.
Turning to `O=C(Nc1cccc(Cc2cccc(NC(=O)c3ccccc3)c2)c1)c1ccccc1`, the growth inhibition in experiment [1] was 5.65%; in experiment [2], -1.9%; in experiment [3], -11.9%; in experiment [4], -41.1%; in experiment [5], -2.35%; in experiment [6] it was -0.35%.
For `Nc1nnc2nc(CC(=O)c3ccccn3)/c(=C/C(=O)c3ccccn3)n12`, the growth inhibition in experiment [1] was -7.3%; in experiment [2], -13.7%; in experiment [3] it was -2.8%; in experiment [4] it was -43.3%; in experiment [5], -26.9%; in experiment [6] it was -23.1%.
As for `Clc1ccc(SCCCCSc2ccc(Cl)cc2)cc1`, the growth inhibition was 8.05% in experiment [1]; -6.7% in experiment [2]; 7.7% in experiment [3]; -3.45% in experiment [4]; 10.8% in experiment [5]; 10.8% in experiment [6].
`c1ccc(C2CCN3c4ccc5ccccc5c4NCC23)cc1` (stereo not given): the growth inhibition in experiment [1] was 36%; in experiment [2], 68%; in experiment [3] it was 45.6%; in experiment [4], 14.5%; in experiment [5], 88.8% (active); in experiment [6], 67.3%.
For `C=C(C)c1nn(-c2ccccc2)c2c1C(=O)CC(C)O2` (stereo not given), the growth inhibition in experiment [1] was -12.2%; in experiment [2], -26.2%; in experiment [3], 1.8%; in experiment [4] it was 29.2%; in experiment [5] it was -7.45%; in experiment [6], 8.5%.
Turning to `CC(=O)/C=C(O)/C=C/c1ccccc1`, the growth inhibition in experiment [1] is -0.9%; in experiment [2], 5.45%; in experiment [3], -12.9%; in experiment [4], 9.15%; in experiment [5] it was 14.9%; in experiment [6], 12.9%.
Consider `NC(=S)N/N=C(/CC(=O)c1ccc([N+](=O)[O-])cc1)C(=O)Nc1ncc([N+](=O)[O-])s1`, for which the growth inhibition in experiment [1] was 51.9%; in experiment [2], 29%; in experiment [3], 30.1%; in experiment [4], 19.2%; in experiment [5], 53.2%; in experiment [6] it was 25.2%.
`COC(=O)c1cc2cc3ccccc3cc2cc1C(=O)OC`: the growth inhibition in experiment [1] is 1.7%; in experiment [2], 14.4%; in experiment [3], 11.8%; in experiment [4], -13.4%; in experiment [5], -26.1%; in experiment [6], -8.8%.
